In PubChem BioAssay (NCI):
The panel holds about 83,000 compounds, 20% with a hit somewhere; the sample as a whole holds those more often.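 Values shown are percent growth following 48 h exposure of cells in 96-well plates to a single concentration of compound; below 10 was considered active.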 A number with no mark means an inactive call. Active and inactive are the calls of the source.

Tests used:
Assay in all cases: NCI-60 one-dose screen, 48 h (100 = growth as untreated, 0 = no growth, -100 = all killed)
Settings in all cases: 10 µM unless noted
NCI-H23 lung = test system: NCI-H23 lung
NCI-H226 lung = test system: NCI-H226 lung
NCI-H322M lung = test system: NCI-H322M lung
HOP-62 NSCLC = test system: HOP-62 NSCLC
NCI-H460 lung = test system: NCI-H460 lung
HOP-92 NSCLC = test system: HOP-92 NSCLC
NCI-H522 lung = test system: NCI-H522 lung
A549/ATCC NSCLC = test system: A549/ATCC NSCLC
786-0 renal = test system: 786-0 renal
COLO 205 colon = test system: COLO 205 colon

SMILES	growth (NCI-H23 lung)	growth (NCI-H226 lung)	growth (NCI-H322M lung)	growth (HOP-62 NSCLC)	growth (NCI-H460 lung)	growth (HOP-92 NSCLC)	growth (NCI-H522 lung)	growth (A549/ATCC NSCLC)	growth (786-0 renal)	growth (COLO 205 colon)
COc1cccc2c1[C@H](OC)[C@]13O[C@@]1(C2=O)[C@H](O)[C@H](C)[C@@](O)(C(=O)[C@@H]1O[C@H]1C)[C@@H]3O	-63.9% (active)	-54.4% (active)	1.69% (active)	-26% (active)	-33.2% (active)	-16.8% (active)	-31.9% (active)	-16.7% (active)	-16.9% (active)	-44.9% (active)
CCOP(=O)(OCC)OC[C@]12CC[C@@H](C)[C@H](C)C1C1=CC[C@@H]3[C@@]4(C)CCCNC(C)(C)[C@@H]4CC[C@@]3(C)[C@]1(C)CC2 (stereo not given in full)	31.7%	62.5%	81.7%	65%	-68.2% (active)	34.8%	57.2%	18.2%	14.9%	-50.7% (active)
Clc1ccc2[nH]cc(-c3cncn3CCc3ccc4c(c3)OCO4)c2c1	62.9%	56.8%	75.5%	85.5%	81.6%	9.07% (active)	69.2%	73.2%	73.7%	80.5%
Cc1ccccc1Nc1nc(SC(C)C)nc(-c2ccccc2)c1C#N	31.7%	81.1%	70%	37%	45.5%	64.5%	73%	102%	10.6%	119%
CCOC(=O)c1c(NC(=O)c2cccc(C(F)(F)F)c2)sc2c3c(ccc12)OCN(C)C3	83.6%	77.8%	18%	-87.6% (active)	-75.9% (active)	15.2%	-15% (active)	-77.7% (active)	-71.9% (active)	-57.6% (active)
CC(C)(O)c1cncc(-c2ccc3ncc(C#N)c(N4CCc5cc(F)c(Cl)cc54)c3c2)c1	26.8%	-6.33% (active)	11%	1.17% (active)	11.1%	-8.73% (active)	-2.54% (active)	6.02% (active)	8.75% (active)	14.5%
O=C(CCCCCCN1CC(=O)N2[C@@H](c3cccs3)c3[nH]c4ccccc4c3C[C@H]2C1=O)NO	94.1%	107%	79.8%	91.2%	77.2%	69%	44.7%	98.9%	103%	93.1%
O=C1C(N2CCN(c3ccccc3)CC2)=C(Cl)C(=O)c2ncccc21	46.3%	91.3%	95.2%	63.9%	38.7%	128%	-16.2% (active)	91.5%	105%	65.2%
COc1cc2oc(-c3cccc(NC(=O)c4cccc([N+](=O)[O-])c4)c3)cc(=O)c2c(OC)c1OC	69%	62.8%	82.4%	-36.4% (active)	51.2%	-0.118% (active)	58.5%	43.8%	65.6%	85.8%
CC[C@]12CC(C(=O)OC)=C3Nc4ccccc4[C@@]34CCN(C14)[C@@H]1c3cc4c(cc3O[C@@H]1[C@H]2O)NC1=C(C(=O)OC)C[C@@]2(CC)C3N(CC[C@@]143)C[C@H]1O[C@H]12 (stereo not given in full)	10.2%	18.9%	28.8%	29%	15.3%	-2.19% (active)	1.97% (active)	21.9%	23.2%	-1.32% (active)
O=C1Nc2ccccc2/C1=N\c1nnc(-c2ccccc2)o1	91.8%	88.7%	86.8%	82.6%	99.2%	72.2%	88.4%	103%	108%	107%
COc1ccccc1Cn1cc(C#N)c(N)c1C(=O)c1ccc(Br)cc1	91.8%	89.5%	94.6%	104%	96.4%	100%	89.5%	101%	102%	113%
Cc1ccc(Nc2nc(SC(C)C)nc(-c3ccccc3)c2C#N)cc1	86.1%	76.1%	70.7%	72.2%	95.2%	80.7%	83.7%	96.2%	92.2%	112%
COc1ccc2[nH]cc(-c3nn4cc(-c5ccncc5)nc4s3)c2c1	70.2%	76.5%	78.2%	69.9%	51.3%	28.9%	51%	74.6%	79.8%	47%
C#CCN(C)CCCOc1ccc(NC(=O)CCCCCCC(=O)NO)cc1Cl	28.1%	63.1%	26.5%	30.1%	25.8%	-14% (active)	12.8%	20.5%	39.3%	-26.1% (active)
CCN(CC)c1ccc(/C=N/NC(=O)c2ccc(NS(C)(=O)=O)cc2)cc1	36.5%	51.8%	27.3%	17.4%	8.88% (active)	80%	21.8%	29.9%	13.5%	13.9%
NC(=O)c1ncn2c(=O)n(CCF)nnc12	94.5%	68.5%	78%	53.5%	54.9%	99.3%	82.7%	99%	61.3%	57.4%
NC(=O)n1c(=O)n(-c2cccc(C(F)(F)F)c2)c(=O)c2cc(-c3ccc(F)cc3F)ccc21	-6% (active)	13.2%	0.936% (active)	-9.38% (active)	4.55% (active)	-36.3% (active)	-11.2% (active)	4.69% (active)	45%	87.5%
Clc1cccc(/C=N/Nc2nc(N/N=C/c3cccc(Cl)c3)nc(N3CCCCC3)n2)c1	97.8%	82%	101%	104%	96.5%	108%	88.3%	86.3%	95.2%	102%
O=S(=O)(Oc1ccc(-c2cn3ccoc3n2)cc1)c1cccc(C(F)(F)F)c1	98%	93.5%	102%	104%	104%	91.7%	90.3%	99.6%	99.9%	115%
CS(=O)(=O)c1ccc(/C(=N/N=C(N)N)c2ccc(Cl)cc2)cc1	95.4%	95.5%	94.9%	85.1%	99.1%	57.2%	77.4%	99.2%	88.5%	91.5%
C/C(=N\NC(N)=S)c1nnn(-c2ccc([N+](=O)[O-])cc2)c1C	95.4%	93.1%	95.3%	99.4%	100%	98.7%	89.6%	103%	103%	103%
N#Cc1cccc(-c2cc(-c3ccc4c(c3)OCCO4)[nH]n2)c1	50%	72.2%	54.8%	43.5%	15%	75.5%	23.8%	47.8%	63.4%	20.2%
CN1CCN(Cc2ccc(NC(=O)c3cncc(C#Cc4cnc5ccc(NCCO)nn45)c3)cc2C(F)(F)F)CC1	-40.2% (active)	-14% (active)	-15% (active)	-41.5% (active)	-78% (active)	-27.1% (active)	-75.8% (active)	1.34% (active)	-17.9% (active)	-82.3% (active)
O=S(=O)(NCCCNc1nccc(-c2[nH]c(-c3ccccc3)nc2-c2ccc(F)c(O)c2)n1)c1cccc(F)c1	90.4%	96.7%	103%	116%	78%	94.6%	87.5%	92.4%	101%	96.3%
O=C(COc1ccc(/C=C2\C(=O)Nc3ccc(F)cc32)cc1)Nc1ccccc1	95%	96.6%	99.3%	99.5%	96.1%	116%	93.9%	96.7%	105%	113%
